Four compounds from the supplement of paper PMC11219838 can be followed below.

The test system of the assay is Caenorhabditis elegans dauer (daf-2(e1370)). Description: proportion of mobile C. elegans dauer larvae relative to DMSO control (fraction of DMSO control); higher = more viable, less nematicidal, active = 0.63 or less; extreme values may be limits of the assay. The note with it: 60 µM; 5 days; temperature: 20 °C. Here is the method:
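DODA library (846 commercial 1,3,4- and 1,2,4-oxadiazole compounds plus commercial nematicide controls) screened at a single dose of 60 µM (0.6% DMSO) in 96-well plates, two biological replicates. Read-outs: C. elegans N2 L1 survival/reproduction score at day 6, 20 °C (0: 0-10 worms, 1: 11-20, 2: 21-50, 3: >50, 4: overgrown/starved). C. elegans daf-2 dauer, D. dipsaci and M. hapla J2 mobility at day 5, 20 °C, and P. penetrans mobility at day 5, 20 °C, each relative to DMSO controls. M. hapla egg hatching at day 12, 25 °C, relative to the mean of 8 DMSO wells on the same plate.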
Turning to `CNC(=O)O/N=C(\SC)C(=O)N(C)C` [oxamyl], the “proportion of mobile C. elegans dauer larvae” value was 1 (inactive).
For `CC[C@H](C)[C@H]1O[C@]2(C=C[C@@H]1C)C[C@@H]1C[C@@H](C/C=C(\C)[C@@H](O[C@H]3C[C@H](OC)[C@@H](O[C@H]4C[C@H](OC)[C@@H](O)[C@H](C)O4)[C@H](C)O3)[C@@H](C)/C=C/C=C3\CO[C@@H]4[C@H](O)C(C)=C[C@@H](C(=O)O1)[C@]34O)O2.CO[C@H]1C[C@H](O[C@H]2[C@H](C)O[C@@H](O[C@@H]3/C(C)=C/C[C@@H]4C[C@@H](C[C@]5(C=C[C@H](C)[C@@H](C(C)C)O5)O4)OC(=O)[C@@H]4C=C(C)[C@@H](O)[C@H]5OC/C(=C\C=C\[C@@H]3C)[C@]54O)C[C@@H]2OC)O[C@@H](C)[C@@H]1O` [abamectin] the value was 0.242 (active); for `CC(C)NC(=O)N1CC(=O)N(c2cc(Cl)cc(Cl)c2)C1=O` [iprodione], 1 (inactive); for `O=C(NCCc1ncc(C(F)(F)F)cc1Cl)c1ccccc1C(F)(F)F` [fluopyram], 0 (active).
